This passage reports growth results from PubChem BioAssay (NCI).

The panel holds about 83,000 compounds, 20% with a hit somewhere; the sample as a whole holds those more often.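 48-hour exposure, single concentration, 96-well plates; percent growth endpoint where 0 means no net growth. Active: below 10.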 Unmarked numbers belong to inactive results. Active and inactive are the calls of the source.

The test deals with MDA-MB-468 breast. The experiment in a line: NCI-60 one-dose screen, 48 h (100 = growth as untreated, 0 = no growth, -100 = all killed). The following applies: 10 µM unless noted.
Turning to `O=C(Cn1cccc(Nc2ccccc2)c1=O)Nc1ccccc1`, the growth was 95.1%.
The value for `Cc1cc(OCCO)cc(C)c1Cl` was 124%; that for `COc1ccc(C(=O)c2nc3ccccc3n2CC(=O)c2ccc(Cl)cc2)cc1` was 33.8%.
Consider `COc1cccc(/C=C2\CCc3ccccc3C2=O)c1`, for which the growth is 63.9%.
As to `CCOc1ccc(/C=N/Nc2cc(C)nc3ccc(Br)cc23)cc1`, the growth is 65.2%.
As to `CSc1ccc(/C(=N/N=C(N)N)c2ccccc2)cc1`, the growth was 44.8%.
With `Clc1ccccc1-c1nc2ccccc2[nH]1` the figure was 88.3%.
`CC(C)c1[nH]nc2c(NCc3ccc(-c4ccccn4)cc3)nc(SCCN(C)C)nc12`: the growth is -50.1% (active).
Consider `CS(=O)(=O)c1ccc(-c2nc3cc(Cl)ccc3n2CC(=O)NO)cc1`, for which the growth is 96%.
With `Cc1[nH]c(-c2nc3ccccc3[nH]2)c(C)c1C(=O)NNc1ccc(Cl)cc1` the figure was 84.8%; with `O=C(/C=C/c1ccccc1)CC(c1ccccc1)N1CCOCC1` (stereo not given), 92.4%; with `CNC1=C([N+](=O)[O-])C(c2ccccc2O)C(C#N)=C(c2cccs2)O1` (stereo not given), 74.5%.
The value for `O=S(=O)(NCCNc1cc(-c2c(-c3cccc(O)c3)nc3sccn23)ccn1)c1ccc(Br)cc1` was 47.7%; that for `CN[C@@]12CC3(C=CC(=O)C=C3)O[C@]1(Cc1ccc(OC)cc1)N(C)C(=O)N2` was 23.7%.
The value for `COc1cc(/C=C2\C(=O)N(CCCOc3cc(O)c4c(=O)cc(-c5ccccc5)oc4c3)c3ccccc32)cc(OC)c1O` was 89.4%; that for `Cc1noc(C)c1CSc1nc2ccccc2n1-c1ccccc1` was 108%; that for `CCN1/C(=C\c2cc[n+](CC)c3ccccc23)C=Cc2ccccc21` was -9.93% (active).
As to `COc1cc(/C=N/Nc2ccc(Br)cc2)cc(OC)c1OC`, the growth is 49.5%.
The value for `OCCNCCNc1c2ccccc2nc2ccccc12` was 37.4%; that for `O=C(c1ccccc1)N(CCc1ccc(Cl)cc1)C(=S)N(C(=O)c1ccccc1)c1ccccc1` was 36%.
With `Cc1nn(-c2ccccc2)c(Oc2c(Cl)cccc2Cl)c1/C=N/N=c1\sc2ccccc2n1C` the figure was 39.7%; with `COc1cc(N2C(=O)[C@H](Cl)C2c2ccc(SC)cc2)cc(OC)c1OC` (stereo not given in full), -9.26% (active).
With `COc1ccc(Nc2nnc(SCc3ccccc3F)s2)cc1` the figure was 55.9%.
For the molecule `CCOC(=O)c1cc2c(n1Cc1cc(OC)cc(OC)c1Br)-c1nc(NC(C)=O)sc1CCC2`, the growth was 77.7%.
The value for `COc1ccc(C(=O)c2cc(C)c(OC)c(C)c2)c(OC)c1OC(=O)C(Cl)Cl` was 11.4%; that for `O=C1C=CC2(NN=C(c3ccccc3)N2c2ccccc2)c2cccc(O)c21` (stereo not given) was 36.2%; that for `COC(=O)[C@]12CC[C@@H](C)[C@H](C)[C@@H]1C1=CC[C@@H]3[C@@]4(C)C=C(O)C(=O)[C@@]5(C)COC(=C54)C[C@@]3(C)[C@]1(C)CC2` was -57.7% (active).
The value for `C[C@H]1Oc2cc(cnc2N)-c2c(nn(C)c2C#N)CN(C)C(=O)c2ccc(F)cc21` was 98.5%; that for `COc1cc2nc(Cl)nc(Nc3cccc(C(=O)/C=C/c4ccc(Br)cc4)c3)c2cc1OC` was 85.7%; that for `O[C@H]1CO[C@H]2[C@@H]1OC[C@@H]2Oc1ccc(Nc2nc(Nc3ccc(F)c(Cl)c3)ncc2F)cc1Cl` was 97.6%.
With `CCOC(=O)c1c(Nc2ccccc2)nn2c(-c3ccc(OC)c(OC)c3)ccnc12` the figure was 37.7%; with `CCC(CC)N1C(=O)/C(=c2\sc3n(c2=O)NC2C(N=3)N(CC)C(=O)N2CC)c2ccccc21` (stereo not given), 79.9%.
For `OCCN1CCN(c2cc(-c3cccc(OC(F)(F)F)c3)nc3ccc(N4CCCC4)cc23)CC1`, the growth is 16.6%.
The value for `Cc1ccc(-c2nnc(SCc3nc(N)nc(Nc4ccccc4F)n3)n2-c2ccccc2)cc1` was 86.5%; that for `C=CCn1c(SCC(=O)Nc2cccc(C(=O)/C=C/c3cc(OC)c(OC)c(OC)c3)c2)nc2ccccc2c1=O` was 35.3%.
Regarding `COC1=CC(c2ccc[nH]2)=N/C1=C\c1[nH]c(C)c(C(=O)Oc2ccccc2)c1C`, the growth was -82.9% (active).
The value for `O=C(c1ccc(-c2nc(CSc3nc4ccccc4s3)no2)cc1)N1CCSCC1` was 4.1% (active); that for `Cc1ccc(N=Nc2c(N)nc(N)[nH]c2=O)cc1C` was 84.5%; that for `O=C1NC(=S)S/C1=C\c1cccc([N+](=O)[O-])c1` was 106%.
With `CC/C(=C(/c1ccc(O)cc1)c1ccc(OCCN2CCCCCC2)cc1)c1ccc(Cl)cc1` the figure was 38.6%.
